# Bioassay records as filed in PubChem.
# Platelet DG rel – platelet dense granule release activity; inhibition, %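 (compounds screened at 7.5 µM in platelet-rich plasma)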; 0.22% of 300,000 active; AID 1663; human platelet-rich plasma, SFLLRN dense granule ATP release, luminescence;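 active = mean replicate score, as percent of positive control, at or above 50; inconclusive = mean below 50 but at least one replicate at or above 50; inactive = mean and every replicate below 50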
# HIF act – HIF pathway transcriptional activation; U2OS HRE-luciferase reporter, luminescence; normalized: DMSO 0%, desferrioxamine 100%; activation, % at 7.5 µM (by protocol); 0.32% of 300,000 active; AID 1910;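 active = mean activation of at least 10% of the iron chelator positive control signal, with at least half of replicates also reaching 10%; inconclusive = mean and replicate majority disagree about reaching 10%; inactive = mean and most replicates under 10%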
# PolyA inh – blocks polyadenylation in yeast reporter cells; 0.02% of 300,000 active; S. cerevisiae SKY197-pL101 polyadenylation reporter, beta-gal luminescence; efflux-impaired pdr1/pdr3 knockout yeast; score 100 = 6 SD above DMSO; activity score, % at 12 µM;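 active = lowest replicate activity score at least 50, where 100 means six control SD above control mean; inconclusive = lowest score under 50 but half or more replicates reach 50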;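 note: yeast exposed to compound for 9 h at 30 °C; higher score means more reporter readthrough which indicates perturbed polyadenylation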
# AHR act – human AHR activation. P35869. AHR-responsive luciferase reporter cells, luminescence. activation, % at 5 µM. 2.5% of 320,000 active; in the data active = activation above about 47%
# pCIP destab – lowers stability of the mouse p/CIP coactivator protein; Q05BA5; decrease of EGFP signal, % at 10 µM; 0.01% of 290,000 active; F442A p/CIP-EGFP cells, EGFP fluorescence, 16 h;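 active = EGFP signal decrease of at least 30% at 10 µM or well 3 SD below plate mean, unless failing retest; inactive = the rest, including hits failing retest or dose response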
# Numbers stand for hits; 0 = inactive; ? = inconclusive; - = not tested or not shown. Shown are actives, neighbours in structure and some others; about 2.8% of the full set was active somewhere.
SMILES,Platelet DG rel,HIF act,PolyA inh,AHR act,pCIP destab
C=CCOc1ccc(/C=C2\SC(=Nc3cccnc3)NC2=O)cc1,0,84,0,0,0
O=C1C(C=NCc2ccccn2)=C(O)c2ccccc21,0,0,0,60,0
CN1CCN(CC(=O)Nc2nnc(-c3cccs3)s2)CC1,0,0,0,111,0
COc1ccc2nc(NC(=O)c3ccc([N+](=O)[O-])o3)sc2c1,0,0,0,52,0
Cn1c(C(=O)N[C@@H](C(=O)O)c2ccccc2)cc2cc(F)ccc21,0,0,0,0,0
COc1cc2c(cc1NC(=O)c1cccc([N+](=O)[O-])c1)oc1ccccc12,0,0,0,58.5,0
CC1CCCC(NC(=O)c2ccc3snnc3c2)C1C (centres undefined),0,0,0,0,0
COc1ccc(CNc2ncnc3cc(OC)c(OC)cc23)cc1OC,0,0,0,0,0
Cn1c(/C=C/c2ccccc2)nc2ccccc21,81.1,0,0,0,0
Oc1ccc(NC(=S)N=Nc2c(O)[nH]c3ccc(Br)cc23)cc1,0,0,0,-,0
O=C(NC1CC1)C1=C[C@@H](c2ccc(C(F)(F)F)cc2)C[C@@H](OCCCCO)O1,0,0,0,0,-
CCOC(=O)C1CCN(S(=O)(=O)c2cn(C)c(C)n2)CC1,0,0,0,0,0
CCOC(=O)/C(=N\Nc1cccc(C(F)(F)F)c1)N1CCOCC1,0,708,0,0,0
CCOC(=O)N1CCN(C(=O)CSCC(=O)Nc2nc(-c3ccc4c(c3)OCO4)cs2)CC1,-,-,-,63,0
Cc1cc(C)nc(NC(=O)c2cnc3sccn3c2=O)n1,0,0,0,70,0
COc1ccc2[nH]c3c(N4CCc5ccccc5C4)ncnc3c2c1,0,0,0,58,0
COc1cc(NC(=O)C2CCCO2)c(OC)cc1Cl (centres undefined),0,0,0,0,0
C/C(=N\Nc1cc(C)nc(NCc2ccccc2)n1)c1ccc([N+](=O)[O-])cc1,0,0,0,0,0
COc1cc2c(cc1NC(=O)c1cccnc1)oc1ccccc12,0,0,0,0,0
Cc1cc(N/N=C/c2ccco2)c2ccccc2n1,0,0,0,0,0
COCc1c(C(=O)N/N=C/c2cccc3ccccc23)nnn1-c1nonc1N,0,0,0,0,0
CC1(C)CC(N2CCC(=O)NC2=S)CC(C)(C)N1,69,0,0,0,-
COc1ccc(-c2nc(-c3ccccc3)c(-c3cc([N+](=O)[O-])ccc3C)[nH]2)cc1OC,0,0,0,0,0
COc1ccc2nc(C)cc(SCC(=O)N/N=C/c3ccc(O)cc3O)c2c1,0,22,0,0,0
COc1ccc(OC)c2sc(NC(=O)c3ccc(S(=O)(=O)N(C)C)cc3)nc12,0,0,0,69.0,0
SMILES,Platelet DG rel,HIF act,PolyA inh,AHR act,pCIP destab
CC(=O)Nc1ccc(NC(=O)CC(C)n2ccnc2)cc1 (centres undefined),0,0,0,0,0
Cn1c(C(=O)Nc2ccc(Cl)cc2)cc2cc(Cl)ccc21,-,0,0,68.2,0
COC(=O)c1ccc(NC(=O)c2ccc3nccnc3c2)cc1,0,0,0,0,0
COc1ccc(N/C=C\C(=O)c2ccc3c(c2)OCO3)cc1,0,13,0,0,0
COc1ccc(Nc2nccc(-c3ccc([N+](=O)[O-])cc3)n2)cc1,0,0,0,61,0
COc1cc(N2CCCC2)c(OC)cc1/C=C(/C#N)c1cccc(F)c1,0,0,0,69,0
N/C(=N\OC(=O)c1ccccc1F)c1cccc([N+](=O)[O-])c1,0,0,0,0,0
Nc1c(Cl)c(Cl)nc(C(=O)N/N=C/c2ccco2)c1Cl,0,0,0,53,0
Cc1ccc(Nc2nc(-c3ccncc3)cs2)cc1,0,0,0,-,0
CC(OC(=O)CNC(=O)C12CC3CC(CC(C3)C1)C2)C(=O)Nc1ccc(N2CCOCC2)cc1 (centres undefined),85,0,0,0,0
Cc1nc2cc3nc(C(F)(F)F)[nH]c3cc2[nH]1,0,0,0,50.0,0
O=C(N/N=C/c1ccc([N+](=O)[O-])cc1)c1cc(-c2ccc3c(c2)OCO3)n[nH]1,0,0,0,0,0
